Several values for one entry are separate records, joined by “and”; a condition that tells them apart may be missing. Equal entries are not always repeated. Out of some 110,000 compounds screened, about 190 (0.17%) were called active. No stated cut-off is given here; in the data, active means inhibition above about 50%; inactive means the rest. For the sample, actives were picked, then their nearest neighbours and some compounds at random. Entries with a potency or affinity are not part of this list. More than one record can exist for a structure, and the calls need not agree.

This experiment deals with Dual specificity protein phosphatase 6 (Rattus norvegicus) (UniProt Q64346). The experiment is described as follows: inhibition of rat DUSP6 enzyme activity – biochemical, in vitro, primary screen (AID 425).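 Further: plate controls were vehicle for no effect and reference inhibitor for full effect.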 Particulars: recombinant MKP-3 phosphatase activity, fluorescence; at 20 µM; stronger effect = higher value.
Sequence of Dual specificity protein phosphatase 6 (Rattus norvegicus) (Q64346 whole entry, looked up): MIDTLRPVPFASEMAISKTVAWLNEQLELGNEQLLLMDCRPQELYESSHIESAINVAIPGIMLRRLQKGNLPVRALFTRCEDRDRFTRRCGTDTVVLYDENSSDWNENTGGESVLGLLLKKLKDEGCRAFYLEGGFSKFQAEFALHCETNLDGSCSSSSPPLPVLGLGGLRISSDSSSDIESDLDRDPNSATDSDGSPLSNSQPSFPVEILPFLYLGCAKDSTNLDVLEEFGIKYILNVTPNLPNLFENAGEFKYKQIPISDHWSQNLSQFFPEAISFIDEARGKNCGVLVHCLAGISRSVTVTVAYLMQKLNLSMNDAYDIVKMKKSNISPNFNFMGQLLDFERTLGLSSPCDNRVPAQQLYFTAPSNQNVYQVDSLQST
Take `CC(=O)Nc1ccc(S(=O)(=O)NC(CC(=O)O)c2ccc(OC(C)C)cc2)cc1` (configuration not stated): the inhibition is 7.9% (inactive). Then `Cc1ccc2c(c1)C1C=CCC1C(c1ccccc1[N+](=O)[O-])N2` (configuration not stated), with 7% (inactive); and `Oc1c(Br)cc(Cl)cc1C=Nc1cccc2nsnc12`, with 42.7% (inactive). Regarding `Cc1ccc(C2SCC(=O)N2CCCN(C)C)cc1` (configuration not stated), the inhibition is -0.2% (inactive).

Take `Nc1nnc(SCc2coc(-c3ccc(Cl)cc3)n2)s1`: the inhibition was -7.1% (inactive). As for `Cn1c(/N=C/c2c(O)ccc3ccccc23)nc2ccccc21`, the figure is -12.4% (inactive).

As for `Cc1ccc(C2CC(C(F)(F)F)n3nc(C(=O)N(Cc4ccccc4)Cc4ccccc4)cc3N2)cc1` (configuration not stated), the inhibition was 3.9% (inactive).

On to `O=C(CSc1ccc(C(=O)O)cc1)Nc1ccccc1`, for which the inhibition is 0.1% (inactive).

`CCN(CC)S(=O)(=O)c1cccc(C(=O)Oc2cccnc2)c1`: the inhibition is -10.3% (inactive).

As to `COC(=O)c1sc(=S)n(-c2cc(F)ccc2F)c1N`, the inhibition was 10.2% (inactive). As to `O=C1NC(=S)N/C1=C/c1ccc(-c2cccc(Br)c2)o1`, the inhibition was 0.8% (inactive). Then `CC(C)Cn1c(=S)[nH]c2sc3c(c2c1=O)CC(C)(C)OC3`, with 3.9% (inactive). Then `COc1cccc2c(Cl)c(CC=C(Cl)Cl)c(C)nc12`, with 74.2% (active); and `Cc1ccc(S(=O)(=O)/N=C2\C=CC(=O)C=C2Cl)cc1`, with -0.1% (inactive).

`CC(c1nc2ccccc2n1C)C(O)c1ccccc1` (configuration not stated): the inhibition is -0.3% (inactive). As for `O=C1C=C(C(c2ccccc2)c2ccccc2)C(=O)c2ccccc21`, the figure is 6.7% (inactive); as for `Cc1ccc(C(=O)c2nocc2C(=O)c2cccs2)cc1`, -9.8% (inactive); as for `CSc1nsc(SC)c1NC(=O)OCc1ccccc1`, -3.9% (inactive) and 1.7% (inactive). Consider `Cc1ccc(S(=O)(=O)Nc2cc(Sc3nc4ccccc4[nH]3)c(O)c3ccccc23)cc1`, for which the inhibition was 8.1% (inactive). As for `O=C(Nc1ccc(Br)cc1)N1CCCCCCC1`, the figure is -0.5% (inactive); as for `CCn1c(N)nc2c1c(=O)n(C)c(=O)n2C`, -1.5% (inactive); as for `O=C1CC(Nc2ccccc2)C(=O)N1Cc1ccccc1` (configuration not stated), 1.4% (inactive).

`CNc1ccc2c(O)cc(S(=O)(=O)O)cc2c1`: the inhibition was 65.1% (active).

With `COc1ccc(Cn2c3nc4ccccc4nc3c3c(=O)n(Cc4ccco4)c(C)nc32)cc1`, the inhibition was 8.3% (inactive). As for `CC1(C)CC(NC(=O)CCc2ccccc2)CC(C)(C)N1`, the figure is 3.8% (inactive) and -2.1% (inactive); as for `Cc1ccc(S(=O)(=O)/N=C2/C=C(S(=O)(=O)c3ccc(C)cc3)C(=O)c3ccccc32)cc1`, 20.6% (inactive); as for `COc1cc(/C=C2/SC(=S)N(CC(=O)Nc3cccc(C(=O)O)c3)C2=O)cc(OC)c1OC`, 1.9% (inactive).

Take `Cc1cc(=O)n2[nH]c(C)c(-c3ccccc3)c2n1`: the inhibition was 72.9% (active) and -3.2% (inactive). Then `O=C1NC(=S)N/C1=C/c1cc2c(cc1[N+](=O)[O-])OCO2`, with 64.9% (active); and `C/C(=N\OCC(=O)N=Nc1c(O)n(CN2CCN(C)CC2)c2ccccc12)c1cccs1`, with -0.1% (inactive). For `CC(=O)c1ccc(NC(=O)c2ccc3c(c2)OCCO3)cc1`, the inhibition is -4.6% (inactive). As to `Cc1c(C(=O)O)cccc1-n1c(C)ccc1C`, the inhibition was 25.2% (inactive). As for `Cc1c(C#N)c2nc3ccccc3n2c(=O)/c1=C/c1sc2ccccc2c1O`, the figure is 4.2% (inactive); as for `NC(=O)C1C(=O)Oc2ccccc2C1=O` (configuration not stated), 1.6% (inactive); as for `O=C1c2ccccc2-c2onc3c(Br)cc(O)c1c23`, 87.7% (active).

As for `COc1cc(/C=C2\SC(NC(C)=O)=NC2=O)cc(Br)c1OC`, the inhibition is 3.2% (inactive). Regarding `CN(C)CCCNC(=O)c1cccc(F)c1`, the inhibition was -3.1% (inactive). Then `O=C1NC(=S)N(c2ccccc2F)C(=O)/C1=C/c1ccc(I)o1`, with 91.2% (active). As for `C=CCN1C(=O)/C(=C\c2ccc(I)o2)C(=O)NC1=S`, the figure is 4.5% (inactive). In the case of `CCCCOC(=O)c1c(NC(=O)C2C3CCC(C3)C2C(=O)O)sc2c1CCCC2` (configuration not stated), the inhibition was 0% (inactive). On to `COc1cccc(C2C(C(=O)Nc3ccccc3)=C(C)N=C3SCC(=O)N32)c1` (configuration not stated), for which the inhibition was 3.3% (inactive). Then `Cc1cc(N2CCCC(C(=O)Nc3ccc4c(c3)CCC4)C2)n2ncnc2n1` (configuration not stated), with -8.9% (inactive); and `Cc1ccc(N(C)S(=O)(=O)c2ccc(Cl)cc2)cc1`, with -0.1% (inactive); and `CN(C)CCCNC(=O)c1ccc(F)cc1`, with -0.5% (inactive). As for `O=[N+]([O-])c1cc(N=Cc2ccc(Br)s2)ccc1Cl`, the figure is 0.8% (inactive). Then `Cc1nnc(NC(=O)CSc2cn(Cc3ccccc3)c3ccccc23)s1`, with -5.8% (inactive); and `O=C1NC(=O)N(c2ccccc2)C(=O)/C1=C\c1ccc(Br)o1`, with 8.3% (inactive).

One may read the inhibition as the relative decrease from the control value, in per cent.

Values taken from PubChem BioAssay AID425 (Sanford-Burnham Center for Chemical Genomics, 2006).
